These compounds were tested on glycogen synthase kinase-3 (GSK3A per assay name; protocol says GSK3B) (assay: GSK3 binders on small-molecule microarrays, primary screen, biochemical, small-molecule microarray, 635 nm fluorescence, GSK3A (AID 1103; also: the record names both GSK3A and GSK3B)). Conditions: small-molecule microarray binding, fluorescence 635 nm; higher = more signal.
With `CCOC(=O)C[C@H]1[C@H](OC(=O)c2ccc(-c3ccccc3)cc2)[C@@H](NC(=O)Cc2ccc(OC)cc2)c2cc(OCCCO)ccc2N1C(=O)c1ccc2ccccc2n1` the composite z-score was 0.267.
`C=CC[C@@]1(C(=O)NCC(O)CO)N=C(c2ccc(OCCCO)cc2)O[C@@H]1c1ccccc1N=[N+]=[N-]` (some centres undefined) was tested, and the composite z-score was -0.669.
In the case of `CCCCC=C[C@@H](NC(=O)c1ccco1)c1ccccc1`, the composite z-score was -0.877.
Compound `CC(C)(C)OC(=O)CC[C@@]1(C(=O)NCCN2CCOCC2)N=C(c2ccc(OCCCO)cc2)O[C@@H]1c1ccccc1` has a composite z-score of 0.896.
For `CC(C)(C)N1CC=CC23O[C@@H]4C=CCOC(=O)[C@@H]4[C@H]2C(=O)N(CCCCCO)[C@@H]3C1=O` (some centres undefined), the composite z-score was -1.54.
In the case of `COc1ccc(C(O)C2C=CC3C(=O)N(c4ccccc4)C(=O)C3N2Nc2ccc([N+](=O)[O-])cc2)cc1OCc1ccccc1` (centres undefined), the composite z-score was 0.735.
For `CN(C)C(=O)[C@]1(CCC(=O)OC(C)(C)C)N=C(c2ccc(OCCCO)cc2)O[C@@H]1c1ccccc1N=[N+]=[N-]`, the composite z-score was 1.33.
In the case of `O=C1OCC=C[C@H]2OC34C=CCN(c5ccc6ccccc6c5)C(=O)[C@H]3N(CCCO)C(=O)[C@@H]4[C@@H]12` (some centres undefined), the composite z-score was -1.34.
Work on `COC(=O)c1c(CC[C@@H](CO)NC(=O)N[C@@H](Cc2ccccc2)Cn2cc(C3(O)CCCCC3)nn2)oc(C(C)=O)c1C(=O)OC` yielded a composite z-score of 0.819.
Work on `C=CCOC(=O)[C@H]1[C@@H]2C(=O)O[C@@H](c3ccccc3)[C@@H](c3ccccc3)N2[C@@H](c2ccc(OCCOC(=O)[C@@H]3C[C@@H]4C(=O)NCC(=O)N4[C@@H]3c3ccc(O)cc3)cc2)[C@]12C(=O)Nc1ccccc12` yielded a composite z-score of 1.19.
`[N-]=[N+]=NCc1ccccc1[C@H]1OC(c2ccc(OCCCO)cc2)=N[C@@]1(CCS(=O)(=O)c1ccccc1)C(=O)N1CCOCC1` showed a composite z-score of 0.239.
With `N[C@@H](Cc1ccccc1)Cn1cc(-c2ccccc2)nn1` the composite z-score was -0.595.
Work on `CC(C)CNC(=O)[C@@]1(c2ccc([N+](=O)[O-])cc2)CC(=O)N(CC23CC4CC(CC(C4)C2)C3)[C@@H]1c1ccc(CO)cc1I` yielded a composite z-score of 1.3.
Compound `O=C(CCN1CCOCC1)c1cccc(O)c1` has a composite z-score of 1.22.
`COC(=O)C(CC#Cc1ccc2c(c1)[C@]1(C(=O)N2)[C@H](c2ccc(OCCO)cc2)N2[C@H](c3ccccc3)[C@H](c3ccccc3)OC(=O)[C@H]2[C@@H]1C(=O)NC[C@H](O)c1ccccc1)C(=O)OC` showed a composite z-score of 0.801.
`C#CCN(C(/C=C/c1ccccc1)CO)C(C(=O)O)c1ccccc1` (centres undefined) was tested, and the composite z-score was -0.953.
`COc1ccc(C(=O)Nc2cccc(CN3C(=O)[C@@]4(O[C@@H](CCn5cc(CCO)nn5)[C@H]([Si](C)(C)c5ccc(OC)cc5)[C@H]4C)c4ccccc43)c2)cc1` gave a composite z-score of 1.17.
Work on `O=C(CS)NCCCCCCNC(=O)[C@@H]1C[C@@H]2C(=O)N3CCC[C@H]3C(=O)N2[C@@H]1c1ccc(O)cc1` yielded a composite z-score of 0.691.
`CCCNC(=O)[C@@]1(c2ccc([N+](=O)[O-])cc2)CC(=O)N(CC23CC4CC(CC(C4)C2)C3)[C@@H]1c1ccc(CO)cc1` was tested, and the composite z-score was 0.108.
`CC(C)c1ccc(NN2C(C(O)c3c(F)cccc3Cl)C=CC3C(=O)N(c4ccccc4)C(=O)C32)cc1` (centres undefined) was tested, and the composite z-score was 0.852.
In the case of `COc1ccc([Si](C)(C)[C@@H]2[C@@H](CCn3cc([C@H](O)c4ccccc4)nn3)O[C@]3(C(=O)N(Cc4ccc(N5C(=O)c6cccc7cccc5c67)cc4)c4ccccc43)[C@H]2C)cc1`, the composite z-score was -0.513.
`[N-]=[N+]=Nc1ccccc1C[C@]1(C(=O)NCCN2CCOCC2)N=C(c2ccc(OCCCO)cc2)O[C@H]1c1ccccc1` showed a composite z-score of 1.31.
Work on `COC(=O)C[C@@H]1C[C@H](C)[C@]2(O1)C(=O)N(Cc1ccccc1)c1ccc(NC(C)=O)cc12` yielded a composite z-score of 0.141.
`Cc1ccc([C@H]2C(C(=O)O)=C[C@@H](C)N2S(=O)(=O)c2ccc(C)cc2)cc1` showed a composite z-score of -0.107.
In the case of `O=C1O[C@H](c2ccccc2)[C@H](c2ccccc2)N2[C@H]1[C@@H](C(=O)O)[C@]1(C(=O)Nc3ccc(C#CC4=CCCCC4)cc31)[C@H]2c1ccc(OCCO)cc1`, the composite z-score was 1.28.
`C=CC(=C)C1=CCO[C@@H]1[C@H]1CCCN1S(=O)(=O)c1ccccc1[N+](=O)[O-]` was tested, and the composite z-score was 0.168.
`CCC(CC)C(O)C1C=CC2C(=O)N(c3ccccc3)C(=O)C2N1Nc1ccc(C#N)cc1` (centres undefined) showed a composite z-score of 1.27.
`CC(C)N1C(=O)c2ccccc2[C@@H](C(=O)NCCCN(C)C)[C@@H]1c1ccc(CO)cc1` showed a composite z-score of -0.367.
In the case of `COC(=O)[C@@]1(Cc2ccc(F)cc2)[C@H]2c3cc(C(=O)N4CCCC4)n(Cc4cccc5ccccc45)c3C[C@H]2CN1C(=O)c1ccccc1`, the composite z-score was -0.423.

— PubChem BioAssay
